Test results published in the supplement of paper PMC6555819.

What was measured:
Assay in all cases: PBM binding z-score (relative to random genomic background probes); higher = stronger binding; sequences stand for … in GC…GCGATTGACAGCGTAGAATGAAGG
[1] = tested on: FXR:RXRa (NR concentration 270 nM, RXRa partner concentration 90 nM)
How it was run: (§1)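 Ligand-free nuclear receptor dimers were applied to custom Agilent 4×180K protein-binding microarrays whose double-stranded probes carried direct-repeat seeds, single-nucleotide variants, half-site ablations and random human genomic background sequences in 34-nt variable regions. Incubation lasted 1 h. Binding z-scores were computed against the random background probes from regression-normalized fluorescence.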

[2] = tested on: LXRa:RXRa (NR concentration 270 nM, RXRa partner concentration 90 nM)
How it was run: as §1

[3] = tested on: LXRa homodimer (NR concentration 270 nM)
How it was run: as §1

[4] = tested on: LXRb:RXRa (NR concentration 270 nM, RXRa partner concentration 90 nM)
How it was run: as §1

[5] = tested on: LXRb homodimer (NR concentration 270 nM)
How it was run: as §1

[6] = tested on: PPARa:RXRa (NR concentration 270 nM, RXRa partner concentration 90 nM)
How it was run: as §1

[7] = tested on: PPARg:RXRa (NR concentration 180 nM, RXRa partner concentration 90 nM)
How it was run: as §1

[8] = tested on: PPARg:RXRa 270nM:90nM, anti-RXR (NR concentration 270 nM, RXRa partner concentration 90 nM)
How it was run: as §1

[9] = tested on: PPARg:RXRa 30nM:10nM, anti-RXR (NR concentration 30 nM, RXRa partner concentration 10 nM)
How it was run: as §1

[10] = tested on: PPARg:RXRa 90nM:30nM, anti-RXR (NR concentration 90 nM, RXRa partner concentration 30 nM)
How it was run: as §1

[11] = tested on: PPARg:RXRa DBDmut IVT, anti-RXR (DBD mutation: RXRa K156A/R161A, NR concentration 270 nM, RXRa partner concentration 90 nM)
How it was run: as §1

[12] = tested on: PPARg:RXRa IVT, anti-PPARg (NR concentration 270 nM, RXRa partner concentration 90 nM)
How it was run: as §1

[13] = tested on: PPARg DBDmut:RXRa IVT, anti-PPARg (DBD mutation: PPARg1 K132A/R137A, NR concentration 270 nM, RXRa partner concentration 90 nM)
How it was run: as §1

[14] = tested on: PPARg DBDmut IVT, anti-PPARg (DBD mutation: PPARg1 K132A/R137A, NR concentration 270 nM)
How it was run: as §1

[15] = tested on: PPARg homodimer (NR concentration 180 nM)
How it was run: as §1

[16] = tested on: PXR:RXRa (NR concentration 270 nM, RXRa partner concentration 90 nM)
How it was run: as §1

[17] = tested on: PXR homodimer (NR concentration 270 nM)
How it was run: as §1

[18] = tested on: RARa:RXR (NR concentration 270 nM, RXRa partner concentration 90 nM)
How it was run: as §1

[19] = tested on: RARa homodimer (NR concentration 270 nM)
How it was run: as §1

[20] = tested on: RARb:RXRa (NR concentration 270 nM, RXRa partner concentration 90 nM)
How it was run: as §1

ATACCAAGGTGATCGTGAGGTCGTTGACACTAAC was tested, and the PBM binding z-score [1] was 2.81, the PBM binding z-score [2] was 1.92 and the PBM binding z-score [3] was 0.798. It also gave a PBM binding z-score [4] of 1.38, a PBM binding z-score [5] of -0.392 and a PBM binding z-score [6] of 1.59. It also gave a PBM binding z-score [7] of 0.583, a PBM binding z-score [8] of 0.586 and a PBM binding z-score [9] of 0.0332. The PBM binding z-score [10] was 0.0166, the PBM binding z-score [11] was 0.337 and the PBM binding z-score [12] was 1.12. It also gave a PBM binding z-score [13] of -0.329, a PBM binding z-score [14] of 0.642 and a PBM binding z-score [15] of 1.07. The PBM binding z-score [16] was 3.23, the PBM binding z-score [17] was 1.34 and the PBM binding z-score [18] was 2.52. For the same sequence, the PBM binding z-score [19] was 0.306 and the PBM binding z-score [20] was 1.4.
For ATCGTAAGGTCGAGGTGAGTATAGAGAAAGGGAA, the PBM binding z-score [1] was 2.64, the PBM binding z-score [2] was 1.91 and the PBM binding z-score [3] was 0.0142. For the same sequence, the PBM binding z-score [4] was 1.68, the PBM binding z-score [5] was 0.624 and the PBM binding z-score [6] was 3.02. The PBM binding z-score [7] was 1.53, the PBM binding z-score [8] was 1.72 and the PBM binding z-score [9] was 0.505. For the same sequence, the PBM binding z-score [10] was 1.27, the PBM binding z-score [11] was -0.153 and the PBM binding z-score [12] was 1.72. The PBM binding z-score [13] was 1.12, the PBM binding z-score [14] was 1.14 and the PBM binding z-score [15] was 1.07. The PBM binding z-score [16] was 1.68, the PBM binding z-score [17] was 0.189 and the PBM binding z-score [18] was 2.17. It also gave a PBM binding z-score [19] of 0.395 and a PBM binding z-score [20] of 3.22.
CGTCCAAGGTCAAAGCTAGGTCAGTGAAAGCATT was tested, and the PBM binding z-score [1] was 7.24, the PBM binding z-score [2] was 5.98 and the PBM binding z-score [3] was 2.25. It also gave a PBM binding z-score [4] of 4.54, a PBM binding z-score [5] of 1.44 and a PBM binding z-score [6] of 5.65. For the same sequence, the PBM binding z-score [7] was 4.63, the PBM binding z-score [8] was 5.54 and the PBM binding z-score [9] was 1.86. For the same sequence, the PBM binding z-score [10] was 4.09, the PBM binding z-score [11] was 3.82 and the PBM binding z-score [12] was 4.33. The PBM binding z-score [13] was 0.45, the PBM binding z-score [14] was -0.526 and the PBM binding z-score [15] was 5.95. It also gave a PBM binding z-score [16] of 5.09, a PBM binding z-score [17] of 1.62 and a PBM binding z-score [18] of 6.21. It also gave a PBM binding z-score [19] of 1.19 and a PBM binding z-score [20] of 5.31.
Sequence ATCTCTAGGTAAGACTCAGTTCAGGGAAGAACGC has a PBM binding z-score [1] of 0.579, a PBM binding z-score [2] of 0.883 and a PBM binding z-score [3] of 0.863. It also gave a PBM binding z-score [4] of 0.68, a PBM binding z-score [5] of 1.19 and a PBM binding z-score [6] of 0.432. For the same sequence, the PBM binding z-score [7] was 0.216, the PBM binding z-score [8] was 0.397 and the PBM binding z-score [9] was 0.337. The PBM binding z-score [10] was 0.289, the PBM binding z-score [11] was 1.95 and the PBM binding z-score [12] was 0.842. The PBM binding z-score [13] was 1.12, the PBM binding z-score [14] was 0.798 and the PBM binding z-score [15] was 0.913. It also gave a PBM binding z-score [16] of 1.19, a PBM binding z-score [17] of 1.64 and a PBM binding z-score [18] of 0.799. The PBM binding z-score [19] was 1.28 and the PBM binding z-score [20] was 0.579.
In the case of ATCGAAAGGTCGAGAGGTGAGTATACAGAAAGGC, the PBM binding z-score [1] was 4.46, the PBM binding z-score [2] was 3.02 and the PBM binding z-score [3] was -0.0292. For the same sequence, the PBM binding z-score [4] was 2.63, the PBM binding z-score [5] was 0.274 and the PBM binding z-score [6] was 4.33. For the same sequence, the PBM binding z-score [7] was 3.42, the PBM binding z-score [8] was 3.44 and the PBM binding z-score [9] was 1.69. The PBM binding z-score [10] was 2.47, the PBM binding z-score [11] was -0.201 and the PBM binding z-score [12] was 1.82. The PBM binding z-score [13] was 0.777, the PBM binding z-score [14] was 0.861 and the PBM binding z-score [15] was 2.03. It also gave a PBM binding z-score [16] of 2.69, a PBM binding z-score [17] of -0.031 and a PBM binding z-score [18] of 3.73. It also gave a PBM binding z-score [19] of 0.105 and a PBM binding z-score [20] of 3.88.
Work on ATATGTAGGTTATCGGGTCATTCTGTTTGCGCAT yielded a PBM binding z-score [1] of 3.44, a PBM binding z-score [2] of 3.6 and a PBM binding z-score [3] of 2.23. It also gave a PBM binding z-score [4] of 3.26, a PBM binding z-score [5] of 1.27 and a PBM binding z-score [6] of 4.93. It also gave a PBM binding z-score [7] of 6.86, a PBM binding z-score [8] of 6.16 and a PBM binding z-score [9] of 3.52. It also gave a PBM binding z-score [10] of 5.94, a PBM binding z-score [11] of 7.83 and a PBM binding z-score [12] of 7.65. The PBM binding z-score [13] was 3.52, the PBM binding z-score [14] was 2.76 and the PBM binding z-score [15] was 2.77. For the same sequence, the PBM binding z-score [16] was 3.48, the PBM binding z-score [17] was 1.54 and the PBM binding z-score [18] was 3.91. The PBM binding z-score [19] was 1.87 and the PBM binding z-score [20] was 2.57.
